In PubChem BioAssay AID1159580 (chemical genetic matrix, 2015):
“And” between values parts separate entries of the source, which are not always exact repeats. Equal entries are not always repeated. Among all 5,500 compounds or so, about 2,000 (36%) were called active. Another 18% or so got no clear call; they are omitted. The list shows a part of the results. A number with no mark means an inactive call. No stated cut-off is given here; in the data, active means normalized growth mostly below about 0.91 (no sharp cut-off); inconclusive means no clear call, values can overlap the other calls; inactive means mostly above about 0.92.

Test: chemical genetic growth profiling, strain panel (AID 1159580);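 further: tested at 20 µM; growth read once vehicle control cultures reached saturation at 30 °C; 1 = growth at the plate median or of vehicle wells; lower values mean less growth of the strain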
Details: S. cerevisiae deletion strains, growth OD

With `CCCC(CCC)C(=O)O` as the compound, how does the normalized growth (locus YJR066W, strain TOR1, active compounds read low) read?
Its normalized growth is 0.926.

And the normalized growth (locus YJR075W, strain HOC1, active compounds read low)?
The normalized growth was 0.982.

What about the normalized growth (locus YKL009W, strain mrt4, active compounds read low) of the same compound?
Its normalized growth is 0.977.

And the normalized growth (locus YKL068W, active compounds read low)?
The normalized growth was 0.91 (active).

What about the normalized growth (locus YKL085W, strain MDH1 (second series), active compounds read low) of the same compound?
Its normalized growth is 0.918 (active).

What about the normalized growth (locus YKL085W, strain MDH1, active compounds read low) of the same compound?
Its normalized growth is 0.918 (active).

And the normalized growth (locus YKL160W, strain elf1, active compounds read low)?
The normalized growth was 1.

What about the normalized growth (locus YKR001C, strain vps1, active compounds read low) of the same compound?
Its normalized growth is 0.932.

And the normalized growth (locus YKR026C, strain gcn3, active compounds read low)?
The normalized growth was 1.01.

What about the normalized growth (locus YKR091W, strain srl3, active compounds read low) of the same compound?
Its normalized growth is 1.01.

What about the normalized growth (locus YLL001W, strain dnm1, active compounds read low) of the same compound?
The normalized growth was 1.

And the normalized growth (locus YLL026W, active compounds read low)?
Its normalized growth is 0.993.

What about the normalized growth (locus YLL041C, strain sdh2, active compounds read low) of the same compound?
The normalized growth was 1.01.

And the normalized growth (locus YLR027C, strain aat2, active compounds read low)?
The normalized growth was 1.

And the normalized growth (locus YLR039C, strain RIC1, active compounds read low)?
The normalized growth was 0.97.

What about the normalized growth (locus YLR058C, strain SHM2, active compounds read low) of the same compound?
Its normalized growth is 0.999.

What about the normalized growth (locus YLR102C, strain apc9, active compounds read low) of the same compound?
Its normalized growth is 0.977.

And the normalized growth (locus YLR113W, strain HOG1, active compounds read low)?
The normalized growth was 0.853 (active).

And the normalized growth (locus YLR221C, strain rsa3, active compounds read low)?
The normalized growth was 0.999.

And the normalized growth (locus YLR258W, strain gsy2, active compounds read low)?
The normalized growth was 1.01.

What about the normalized growth (locus YLR262C, strain YPT6 (second series), active compounds read low) of the same compound?
Its normalized growth is 0.99.

What about the normalized growth (locus YLR262C, strain YPT6, active compounds read low) of the same compound?
The normalized growth was 0.945.

And the normalized growth (locus YLR268W, strain sec22, active compounds read low)?
Its normalized growth is 0.961.

And the normalized growth (locus YLR320W, strain mms22, active compounds read low)?
The normalized growth was 1.01.

What about the normalized growth (locus YLR330W, strain CHS5, active compounds read low) of the same compound?
The normalized growth was 0.992.

What about the normalized growth (locus YLR342W, strain FKS1 (second series), active compounds read low) of the same compound?
The normalized growth was 1.01.

What about the normalized growth (locus YLR342W, strain FKS1, active compounds read low) of the same compound?
Its normalized growth is 1.01.

And the normalized growth (locus YLR357W, strain rsc2, active compounds read low)?
The normalized growth was 1.06.

And the normalized growth (locus YLR370C, strain arc18, active compounds read low)?
Its normalized growth is 1.01.

What about the normalized growth (locus YLR371W, strain rom2, active compounds read low) of the same compound?
Its normalized growth is 0.975.

What about the normalized growth (locus YLR384C, strain iki3, active compounds read low) of the same compound?
The normalized growth was 1.01.

What about the normalized growth (locus YLR418C, strain cdc73, active compounds read low) of the same compound?
Its normalized growth is 0.987.

What about the normalized growth (locus YML016C, strain PPZ1, active compounds read low) of the same compound?
Its normalized growth is 0.992.

What about the normalized growth (locus YML032C, strain rad52, active compounds read low) of the same compound?
Its normalized growth is 0.98.

What about the normalized growth (locus YML120C, strain ndi1, active compounds read low) of the same compound?
The normalized growth was 1.

And the normalized growth (locus YML124C, strain tub3, active compounds read low)?
Its normalized growth is 0.95.

And the normalized growth (locus YMR058W, strain fet3, active compounds read low)?
The normalized growth was 1.01.

And the normalized growth (locus YMR078C, strain ctf18, active compounds read low)?
The normalized growth was 0.967.

And the normalized growth (locus YMR125W, strain sto1, active compounds read low)?
Its normalized growth is 1.03.

And the normalized growth (locus YMR129W, active compounds read low)?
Its normalized growth is 1.01.

What about the normalized growth (locus YMR205C, strain PFK2, active compounds read low) of the same compound?
The normalized growth was 1.02.

And the normalized growth (locus YMR223W, strain ubp8, active compounds read low)?
Its normalized growth is 0.994.

And the normalized growth (locus YMR231W, strain pep5, active compounds read low)?
Its normalized growth is 1.02.

What about the normalized growth (locus YMR263W, strain SAP30, active compounds read low) of the same compound?
Its normalized growth is 0.999.

And the normalized growth (locus YMR307W, strain GAS1, active compounds read low)?
Its normalized growth is 1.04.

And the normalized growth (locus YNL067W, strain RPL9B, active compounds read low)?
Its normalized growth is 0.988.

And the normalized growth (locus YNL071W, strain lat1, active compounds read low)?
Its normalized growth is 1.01.

What about the normalized growth (locus YNL128W, strain TEP1, active compounds read low) of the same compound?
Its normalized growth is 1.

And the normalized growth (locus YNL175C, strain NOP13, active compounds read low)?
The normalized growth was 1.

And the normalized growth (locus YNL183C, strain NPR1, active compounds read low)?
Its normalized growth is 0.931.

And the normalized growth (locus YNL197C, strain WHI3, active compounds read low)?
The normalized growth was 0.971.

And the normalized growth (locus YNL209W, strain ssb2, active compounds read low)?
The normalized growth was 1.01.

And the normalized growth (locus YNL224C, strain SQS1, active compounds read low)?
The normalized growth was 0.981.

What about the normalized growth (locus YNL233W, strain BNI4, active compounds read low) of the same compound?
Its normalized growth is 0.977.

What about the normalized growth (locus YNL248C, strain rpa49, active compounds read low) of the same compound?
Its normalized growth is 1.04.

And the normalized growth (locus YNL250W, strain rad50, active compounds read low)?
The normalized growth was 0.937.

What about the normalized growth (locus YNL271C, strain bni1, active compounds read low) of the same compound?
The normalized growth was 0.942.

And the normalized growth (locus YNL298W, strain CLA4, active compounds read low)?
The normalized growth was 0.969.

And the normalized growth (locus YNL307C, strain MCK1, active compounds read low)?
Its normalized growth is 0.945.

What about the normalized growth (locus YNL322C, strain KRE1 (second series), active compounds read low) of the same compound?
The normalized growth was 1.

What about the normalized growth (locus YNL322C, strain KRE1, active compounds read low) of the same compound?
The normalized growth was 0.983 and 0.987.

What about the normalized growth (locus YNR049C, strain mso1, active compounds read low) of the same compound?
The normalized growth was 1.01.

What about the normalized growth (locus YNR052C, strain pop2, active compounds read low) of the same compound?
Its normalized growth is 0.985.

What about the normalized growth (locus YOL006C, strain TOP1, active compounds read low) of the same compound?
Its normalized growth is 1.05.

What about the normalized growth (locus YOL012C, strain htz1) of the same compound?
The normalized growth was 1.46.

And the normalized growth (locus YOL147C, strain pex11, active compounds read low)?
The normalized growth was 0.961.

What about the normalized growth (locus YOR001W, strain rrp6, active compounds read low) of the same compound?
Its normalized growth is 1.01.

What about the normalized growth (locus YOR061W, strain CKA2, active compounds read low) of the same compound?
Its normalized growth is 0.998.

What about the normalized growth (locus YOR069W, strain VPS5, active compounds read low) of the same compound?
Its normalized growth is 0.985.

And the normalized growth (locus YOR070C, strain gyp1, active compounds read low)?
The normalized growth was 1.01.

What about the normalized growth (locus YOR080W, strain dia2, active compounds read low) of the same compound?
Its normalized growth is 1.02.

What about the normalized growth (locus YOR083W, strain WHI5 (second series), active compounds read low) of the same compound?
Its normalized growth is 0.985.

And the normalized growth (locus YOR083W, strain WHI5, active compounds read low)?
The normalized growth was 0.998.

And the normalized growth (locus YOR106W, strain vam3, active compounds read low)?
The normalized growth was 1.01.

What about the normalized growth (locus YOR136W, strain idh2, active compounds read low) of the same compound?
Its normalized growth is 0.968.

And the normalized growth (locus YOR144C, strain elg1, active compounds read low)?
Its normalized growth is 0.965.

And the normalized growth (locus YOR184W, strain ser1, active compounds read low)?
Its normalized growth is 0.966.

And the normalized growth (locus YOR231W, strain MKK1, active compounds read low)?
The normalized growth was 0.935.

What about the normalized growth (locus YOR265W, strain rbl2, active compounds read low) of the same compound?
Its normalized growth is 1.01.

And the normalized growth (locus YOR270C, strain vph1, active compounds read low)?
Its normalized growth is 1.07.

And the normalized growth (locus YOR290C, strain snf2, active compounds read low)?
Its normalized growth is 1.

What about the normalized growth (locus YOR316C, strain cot1, active compounds read low) of the same compound?
Its normalized growth is 0.977.

What about the normalized growth (locus YPL051W, strain arl3, active compounds read low) of the same compound?
Its normalized growth is 0.999.

And the normalized growth (locus YPL055C, strain LGE1, active compounds read low)?
The normalized growth was 1.

And the normalized growth (locus YPL078C, strain atp4, active compounds read low)?
The normalized growth was 1.01.

And the normalized growth (locus YPL106C, strain sse1, active compounds read low)?
Its normalized growth is 1.01.

And the normalized growth (locus YPL240C, strain hsp82, active compounds read low)?
Its normalized growth is 1.02.

And the normalized growth (locus YPL256C, strain CLN2, active compounds read low)?
The normalized growth was 0.882.

And the normalized growth (locus YPR119W, strain clb2, active compounds read low)?
The normalized growth was 0.976.

And the normalized growth (locus YPR141C, strain kar3, active compounds read low)?
Its normalized growth is 0.871 (active).

What about the normalized growth (locus YPR163C, strain tif3, active compounds read low) of the same compound?
Its normalized growth is 0.959.

What about the normalized growth (locus YPR167C, strain met16, active compounds read low) of the same compound?
Its normalized growth is 0.973.

And the normalized growth (strain wtn01, active compounds read low)?
Its normalized growth is 0.954.
